# Measured values published in the OligoGym collection.
# What was measured:
# Experiment in all cases: pooled miR-30 sensor sort-seq; sequence = guide strand
# Conditions in all cases: shRNA
# GLA = target: GLA
# GKN1 = target: GKN1
# GJB7 = target: GJB7
# GIP = target: GIP
# GKN2 = target: GKN2
# GPIHBP1 = target: GPIHBP1
# GPR3 = target: GPR3
# GPR89B = target: GPR89B
# GPS1 = target: GPS1
# GRHL3 = target: GRHL3
# HBQ1 = target: HBQ1
# HDHD2 = target: HDHD2
# HHATL = target: HHATL
# HIST1H4A = target: HIST1H4A
# HIP1R = target: HIP1R
# HIST1H2BM = target: HIST1H2BM
# HIST1H2BN = target: HIST1H2BN
# HIST2H3A = target: HIST2H3A
# HLA-DRA = target: HLA-DRA
# HLA-DMA = target: HLA-DMA
# HKR1 = target: HKR1
# HS6ST1 = target: HS6ST1
# IKBKAP = target: IKBKAP
# IL18RAP = target: IL18RAP
# IL32 = target: IL32
# IL7 = target: IL7
# IL5 = target: IL5
# IL16 = target: IL16
# Note: reference of the scale not given here.
sequence,measurement,setting,value
TAGACATGAATAAAGGAGCAGC,sensor-assay potency score (higher = more potent),GLA,-0.359
TTTTCTGCACAGCATATTCAGA,sensor-assay potency score (higher = more potent),GKN1,-0.973
TTGTTGTCATCATTGACGTTGA,sensor-assay potency score (higher = more potent),GKN1,-0.288
TAGTACACATTTTACTATCTGT,sensor-assay potency score (higher = more potent),GJB7,-0.554
TTGTGTGTCACAGAGTAGCTTT,sensor-assay potency score (higher = more potent),GJB7,-0.222
TTGAATCAGCAAGTCCCGCAGC,sensor-assay potency score (higher = more potent),GIP,-0.492
TGACTTTTGAGTGTAAACCAAG,sensor-assay potency score (higher = more potent),GKN2,-1.39
TCTGACTCTAGAGTGACCCTTT,sensor-assay potency score (higher = more potent),GJB7,0.802
TTGTCCATGGCAATACTGTAGT,sensor-assay potency score (higher = more potent),GIP,-0.964
TACAGTATAGTACATAGTGAAT,sensor-assay potency score (higher = more potent),GJB7,-1.64
TTTGTGCACAATGCATGTCTTC,sensor-assay potency score (higher = more potent),GKN1,-0.893
TTCAACACAATACACAAGCATG,sensor-assay potency score (higher = more potent),GJB7,-0.84
TTTATTTCCAACATCTGCATAA,sensor-assay potency score (higher = more potent),GLA,-0.987
TTTGTCTTCCAACTCAGCTTAG,sensor-assay potency score (higher = more potent),GJB7,-1.04
TTCTGCGTCAGGTTGCAGCGCT,sensor-assay potency score (higher = more potent),GPIHBP1,-0.795
TAGACAGTGAAGGGCAACCAGC,sensor-assay potency score (higher = more potent),GPR3,-1.54
TACCATAGACATCTCTTGCCCC,sensor-assay potency score (higher = more potent),GPR89B,0.0271
TCAGCTACCATAGACATCTCTT,sensor-assay potency score (higher = more potent),GPR89B,0.143
TTGAAGGCTGCCGCCATCCTAT,sensor-assay potency score (higher = more potent),GPS1,-1.18
TAGGTCGTCTCATTGCCCCTGA,sensor-assay potency score (higher = more potent),GRHL3,0.415
TTCCAGGGCCTCTGTCGTGTAG,sensor-assay potency score (higher = more potent),HBQ1,-1.54
AGAAGTAGGTCTTCGTGGCGGG,sensor-assay potency score (higher = more potent),HBQ1,-0.804
TTTCTTCATCTGATGCTCGATA,sensor-assay potency score (higher = more potent),HDHD2,-0.755
TTTGAAATCAGGTAGTGCCCGA,sensor-assay potency score (higher = more potent),HDHD2,-0.154
TTGAGCAGGTCAGCTAAGGAGT,sensor-assay potency score (higher = more potent),HHATL,-0.763
ATATTTGCAAAGCCAGTCGTTG,sensor-assay potency score (higher = more potent),HHATL,-0.866
ATGTTGTCACGCAACACCTTGC,sensor-assay potency score (higher = more potent),HIST1H4A,-1.02
TAATCAAACATCTCCACAGTGA,sensor-assay potency score (higher = more potent),HIP1R,-0.629
TACACAGAGTAGCTCTCCTTGC,sensor-assay potency score (higher = more potent),HIST1H2BM,-0.828
TTGGAGCCTTTCTTCGGGGCAG,sensor-assay potency score (higher = more potent),HIST1H2BN,-0.909
TCCATCCTTCTTCTGAGCCTTG,sensor-assay potency score (higher = more potent),HIST1H2BM,-1.16
TTCTTCTGGGCCTTTGTCACTG,sensor-assay potency score (higher = more potent),HIST1H2BN,-0.654
TTCTTGGAGCCTTTCTTCGGGG,sensor-assay potency score (higher = more potent),HIST1H2BN,-0.852
TAGCAGTAGGCGCACGGCCGTC,sensor-assay potency score (higher = more potent),HIST1H2BM,-1.42
TGACTGTCTTGCGCTTGGCGTG,sensor-assay potency score (higher = more potent),HIST1H4A,-1.68
TTAATGGCCTTCTTGGAGCCTT,sensor-assay potency score (higher = more potent),HIST1H2BM,-0.535
TAGATCAGACCAGAGATCCGCT,sensor-assay potency score (higher = more potent),HIST1H4A,0.162
TATAGGTGACAGCGTCACGGAT,sensor-assay potency score (higher = more potent),HIST1H4A,-1.01
TTCCATCCTTCTTCTGAGCCTT,sensor-assay potency score (higher = more potent),HIST1H2BM,-0.589
TTTGTCAAGCTGGTGGTCCTGT,sensor-assay potency score (higher = more potent),HIP1R,0.332
ATACACAGAGTAGCTCTCCTTG,sensor-assay potency score (higher = more potent),HIST1H2BM,-0.936
TCACGCAACACCTTGCGGTGGC,sensor-assay potency score (higher = more potent),HIST1H4A,0.266
TGGCCTTGGACGAGATACCGGT,sensor-assay potency score (higher = more potent),HIST1H2BN,-1.2
TTGTACACGTACACGGAGTAGC,sensor-assay potency score (higher = more potent),HIST1H2BN,-0.485
TTGCCGTCCTTCTTCTGGGCCT,sensor-assay potency score (higher = more potent),HIST1H2BN,-0.777
ATGTTGTTGACATCGGTCCCAG,sensor-assay potency score (higher = more potent),HIP1R,-0.946
TCTTCTGGGCCTTTGTCACTGC,sensor-assay potency score (higher = more potent),HIST1H2BN,-0.0714
TTGTCACGCAACACCTTGCGGT,sensor-assay potency score (higher = more potent),HIST1H4A,-0.404
TTGGTCAGCAGCAGCTTGGTGT,sensor-assay potency score (higher = more potent),HIP1R,-0.763
TTCTTTCCATCCTTCTTCTGAG,sensor-assay potency score (higher = more potent),HIST1H2BM,-0.665
TTGTACACATACACAGAGTAGC,sensor-assay potency score (higher = more potent),HIST1H2BM,-0.844
TCTCCTCGTAGATCAGACCAGA,sensor-assay potency score (higher = more potent),HIST1H4A,-0.957
ATAGGTGACAGCGTCACGGATC,sensor-assay potency score (higher = more potent),HIST1H4A,-0.773
TACACATACACAGAGTAGCTCT,sensor-assay potency score (higher = more potent),HIST1H2BM,-0.419
TTTGCGCTTCTTTCCATCCTTC,sensor-assay potency score (higher = more potent),HIST1H2BM,-0.136
TTGAGCTGTCGGAAAACTGATT,sensor-assay potency score (higher = more potent),HIP1R,-1.02
TTGTTAATGGCCTTCTTGGAGC,sensor-assay potency score (higher = more potent),HIST1H2BM,-1.15
TGTCACGCAACACCTTGCGGTG,sensor-assay potency score (higher = more potent),HIST1H4A,-1.69
TAGCCTTGGAAGAGATGCCGGT,sensor-assay potency score (higher = more potent),HIST1H2BM,-0.26
TCACTGCCTTCTTGGAGCCTTT,sensor-assay potency score (higher = more potent),HIST1H2BN,-1.34
AACACCTTGAGCACCCCGCGAG,sensor-assay potency score (higher = more potent),HIST1H4A,-0.99
TACACGTACACGGAGTAGCTCT,sensor-assay potency score (higher = more potent),HIST1H2BN,-0.756
TTCTGGGCCTTTGTCACTGCCT,sensor-assay potency score (higher = more potent),HIST1H2BN,-1.05
TCGAAGATGTCATTGACGAAGG,sensor-assay potency score (higher = more potent),HIST1H2BN,-1.38
TTTGTCACTGCCTTCTTGGAGC,sensor-assay potency score (higher = more potent),HIST1H2BN,-0.47
TTGGACGAGATACCGGTGTCGG,sensor-assay potency score (higher = more potent),HIST1H2BN,-1.16
AAAAACACCTTGAGCACCCCGC,sensor-assay potency score (higher = more potent),HIST1H4A,0.101
TAGACCACGTCCATGGCAGTGA,sensor-assay potency score (higher = more potent),HIST1H4A,-0.363
TAATGGTCACGCGCTTGGCGTG,sensor-assay potency score (higher = more potent),HIST2H3A,-1.65
TTGGGCATAATGGTCACGCGCT,sensor-assay potency score (higher = more potent),HIST2H3A,-0.549
TGGACTTCTGGTAGCGCCGGAT,sensor-assay potency score (higher = more potent),HIST2H3A,-1.34
TTAGAGTACGGAGCAATCGAAG,sensor-assay potency score (higher = more potent),HLA-DRA,-1.52
TCAAACATAAACTCGCCTGATT,sensor-assay potency score (higher = more potent),HLA-DRA,-0.205
TCGTGAGTCACAATGCAGGAGA,sensor-assay potency score (higher = more potent),HLA-DMA,-0.908
TTGGTGATCGGAGTATAGTTGG,sensor-assay potency score (higher = more potent),HLA-DRA,-0.222
TTAAAGTCCTGCGCGATCTCGC,sensor-assay potency score (higher = more potent),HIST2H3A,-0.191
TACTTTGTCTGTTTCCTCTAGA,sensor-assay potency score (higher = more potent),HKR1,0.778
TGGCGCACAGGTTCGTGTCTTC,sensor-assay potency score (higher = more potent),HIST2H3A,-0.891
TTGCGGATCAGCAGCTCCGTGG,sensor-assay potency score (higher = more potent),HIST2H3A,-1.49
TCAGCGTGAACACTTCAGCGAT,sensor-assay potency score (higher = more potent),HLA-DMA,-1.13
TTGGAGTAGGAGCTTCAGGGAC,sensor-assay potency score (higher = more potent),HLA-DMA,-1.01
TACCAGTACAGTCTCATGCATA,sensor-assay potency score (higher = more potent),HKR1,-0.938
TTTGACTCCTTGATAAAGCCTG,sensor-assay potency score (higher = more potent),HKR1,-0.108
TTTGGTATCTAGCAATGGCTGA,sensor-assay potency score (higher = more potent),HKR1,-0.389
AAGTCCTGCGCGATCTCGCGTA,sensor-assay potency score (higher = more potent),HIST2H3A,-1.16
TTGACTTCCACGTAAAGCCTCG,sensor-assay potency score (higher = more potent),HKR1,-0.345
TGTGTAGCGGTCAATTTCGTGA,sensor-assay potency score (higher = more potent),HLA-DMA,-0.684
TTGCCGCCGGTCGACTTGCGAG,sensor-assay potency score (higher = more potent),HIST2H3A,-1.63
TTCACTGTCAGCATGGGTGGGA,sensor-assay potency score (higher = more potent),HLA-DMA,0.0511
TAAACAATAAGTACACAAGAGA,sensor-assay potency score (higher = more potent),HLA-DRA,-0.861
TCTCGCGTACCAGCCGCTGGAA,sensor-assay potency score (higher = more potent),HIST2H3A,-1.89
TTCGTGAGTCACAATGCAGGAG,sensor-assay potency score (higher = more potent),HLA-DMA,0.512
TTAACTTAGCACAAAAGCCTTG,sensor-assay potency score (higher = more potent),HKR1,-0.326
TTGACTCCTTGATAAAGCCTGG,sensor-assay potency score (higher = more potent),HKR1,-0.606
TAAACTCGCCTGATTGGTCAGG,sensor-assay potency score (higher = more potent),HLA-DRA,-0.677
TACCTCTGGAGGTACATTGGTG,sensor-assay potency score (higher = more potent),HLA-DRA,-0.943
ATAAACTTGAAAACAGCTGAGA,sensor-assay potency score (higher = more potent),HKR1,-0.36
TCCGTCTTAAAGTCCTGCGCGA,sensor-assay potency score (higher = more potent),HIST2H3A,-1.2
TGCTGGATCATCCACTCGCAGA,sensor-assay potency score (higher = more potent),HLA-DMA,-1.77
TTCTGCTGCATTGCTTTTGCGC,sensor-assay potency score (higher = more potent),HLA-DRA,-0.581
TTGCTGGATCATCCACTCGCAG,sensor-assay potency score (higher = more potent),HLA-DMA,-1.31
TTGATTTCTCCAAATCCTGAGA,sensor-assay potency score (higher = more potent),HKR1,-0.892
TTACTGACAAAACAGACCAAAG,sensor-assay potency score (higher = more potent),HLA-DMA,-1.69
ATTTCGTGAGTCACAATGCAGG,sensor-assay potency score (higher = more potent),HLA-DMA,-1.4
TAGATGATGAGAACAATGCCCA,sensor-assay potency score (higher = more potent),HLA-DMA,-0.0715
TTAAGGTTTGACTTCAGGCTAA,sensor-assay potency score (higher = more potent),HKR1,0.0194
TAACTTAGCACAAAAGCCTTGC,sensor-assay potency score (higher = more potent),HKR1,0.138
TTCGTGTCTTCGAACAGCCCCA,sensor-assay potency score (higher = more potent),HIST2H3A,-0.563
TTGATGAGGACTGACATACTGC,sensor-assay potency score (higher = more potent),HKR1,-0.174
TGGATGGCGCACAGGTTCGTGT,sensor-assay potency score (higher = more potent),HIST2H3A,-1.93
TTTTTTTGTATGAATAACCAAA,sensor-assay potency score (higher = more potent),HS6ST1,-1.12
TTCTATAATATCCAGTCTGTTA,sensor-assay potency score (higher = more potent),IKBKAP,-1.24
TTCTGTTCTACTGAGTCCTTTC,sensor-assay potency score (higher = more potent),IL18RAP,-0.716
TAGAGGAGTGAGCTCTGGGTGC,sensor-assay potency score (higher = more potent),IL32,-1.21
TTTATTTTCTTCCAAACTCTTT,sensor-assay potency score (higher = more potent),IL7,-0.524
TCTTTCACCAATGCACTTGTGG,sensor-assay potency score (higher = more potent),IL5,-0.0823
TTCCTTGTGACAATCACAGCTT,sensor-assay potency score (higher = more potent),IL16,0.571
TTTCTGTTCTACTGAGTCCTTT,sensor-assay potency score (higher = more potent),IL18RAP,-0.456
TTTTATGTACAGGAACAGGAAT,sensor-assay potency score (higher = more potent),IL5,-1.18
TTCTTTATTAAGGACAAGTTTT,sensor-assay potency score (higher = more potent),IL5,-1.48
